Screening data from PubChem BioAssay.
SENP8 block-1 = blocks human SENP8 cleavage of Nedd8 substrate | Q96LD8 | recombinant SENP8, Nedd8 substrate fluorescence | inhibition, % at 20 µM | actives 0.64% (n = 360,000) | AID 602440; in the data active = inhibition mostly above about 40%, no sharp cut-off; inactive = mostly below about 27%
SENP6 block = inhibitors of human SENP6 protease. AID 2599. Recombinant SENP6 catalytic domain, aminoluciferin luminescence. inhibition, % at 10 µM. actives 1.8% (n = 330,000);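 active = inhibition above about 50% at the single tested dose, limit read from the data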
AHR act = human AHR activation. P35869. AHR-responsive luciferase reporter cells, luminescence. activation, % at 5 µM. actives 2.5% (n = 320,000). AID 2796; in the data active = activation above about 47%
Target sequence (P35869 whole entry, looked up): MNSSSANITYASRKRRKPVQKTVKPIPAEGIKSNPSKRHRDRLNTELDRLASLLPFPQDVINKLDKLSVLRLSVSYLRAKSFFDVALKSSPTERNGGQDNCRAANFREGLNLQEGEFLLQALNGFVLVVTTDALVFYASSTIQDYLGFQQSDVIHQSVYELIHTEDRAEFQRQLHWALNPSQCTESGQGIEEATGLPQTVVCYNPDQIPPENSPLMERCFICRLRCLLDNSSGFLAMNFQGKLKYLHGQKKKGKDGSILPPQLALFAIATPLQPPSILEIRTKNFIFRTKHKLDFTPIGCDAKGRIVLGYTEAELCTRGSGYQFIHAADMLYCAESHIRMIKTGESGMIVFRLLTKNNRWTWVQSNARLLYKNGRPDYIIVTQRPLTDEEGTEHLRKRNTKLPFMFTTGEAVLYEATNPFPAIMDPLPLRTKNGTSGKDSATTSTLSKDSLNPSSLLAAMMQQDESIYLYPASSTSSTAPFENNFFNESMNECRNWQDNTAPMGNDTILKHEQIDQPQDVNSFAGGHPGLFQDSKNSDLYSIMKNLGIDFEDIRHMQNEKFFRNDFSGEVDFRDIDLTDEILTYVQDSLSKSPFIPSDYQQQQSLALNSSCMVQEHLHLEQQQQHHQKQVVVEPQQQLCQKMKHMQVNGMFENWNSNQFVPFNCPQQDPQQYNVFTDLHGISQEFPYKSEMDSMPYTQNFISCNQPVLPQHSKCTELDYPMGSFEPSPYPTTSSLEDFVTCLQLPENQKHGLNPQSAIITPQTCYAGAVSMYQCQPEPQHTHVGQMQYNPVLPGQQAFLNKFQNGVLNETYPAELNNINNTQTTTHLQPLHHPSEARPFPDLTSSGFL
EBI2 antag = blocks human EBI2 receptor beta-arrestin signaling; EBI2 beta-arrestin recruitment, luminescence, 7a,25-OHC stimulated; inhibition, % at 5 µM; actives 0.81% (n = 360,000); AID 651636; in the data active = inhibition above about 38%;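 note: enzyme fragment complementation signal reports receptor beta-arrestin coupling in cells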
SENP8 block-2 = SENP8 protease inhibition | Q96LD8 | purified SENP8, Z-RLRGG-aminoluciferin cleavage, luminescence | inhibition, % at 10 µM | actives 1.2% (n = 330,000) | AID 2540; in the data active = inhibition above about 50%
SENP7 block = inhibitors of human SENP7 protease; AID 434973; recombinant SENP7, Z-RLRGG-aminoluciferin luminescence, 40 min; inhibition, % at 5 µM; actives 1.5% (n = 330,000);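 active = inhibition above about 50% at the single test dose, limit read from the data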
SENP8 conf-1 = confirmation of human SENP8 protease inhibitors; shares compounds with SENP7 block; Recombinant SENP8, Z-RLRGG-aminoluciferin luminescence, 60 min; inhibition, % at 12.5 µM; actives 40% (n = 6,200); AID 488912;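 active = mean inhibition across replicates above about 50%, limit read from the data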
SENP6 conf = human SENP6 inhibition, confirmed; AID 488915; actives 58% (n = 6,200); inhibition, % at 12.5 µM; recombinant SENP6, Z-RLRGG-aminoluciferin luminescence; shares compounds with SENP7 block
SENP7 confirm = confirmation of human SENP7 protease inhibitors | shares compounds with SENP7 block | recombinant SENP7, Z-RLRGG-aminoluciferin luminescence, 40 min | inhibition, % at 12.5 µM | actives 69% (n = 6,200) | AID 488917
Casp3 SENP sel = selectivity test for SENP inhibitors: human caspase-3 inhibition. shares compounds with SENP7 block. purified caspase-3, Z-DEVD-aminoluciferin luminescence, 60 min. inhibition, % at 12.5 µM. actives 60% (n = 6,200);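 active = mean inhibition above about 50%, limit read from the data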
SENP luc ctr = interferes with luciferase luminescence in SENP counter-screen. inhibition, % at 12.5 µM. AID 488919. Pre-incubated SENP8/Z-RLRGG-aminoluciferin, luciferase luminescence interference. actives 39% (n = 6,200). shares compounds with SENP7 block;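 active = mean inhibition above about 50% when retested at one dose, limit read from the data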
SENP8 conf-2 = SENP8 (human) inhibition, single concentration confirmation | shares compounds with SENP8 block-1 | purified SENP8, Nedd8-AMC/pro-Nedd8 cleavage fluorescence, 30 min | inhibition, % at 25 µM | actives 15% (n = 1,400); in the data active = inhibition mostly above about 39%, no sharp cut-off; inactive = mostly below about 34%
Hits are given with their value; - = inactive; . = no result given. Most compounds without a hit are left out; they make up all but 5% or so of the library.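 Rule for the calls, unless noted: active = mean inhibition above about 50% in the one-dose retest (limit read from the data); inactive = the rest.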

SMILES | SENP8 block-1 | SENP6 block | AHR act | EBI2 antag | SENP8 block-2 | SENP7 block | SENP8 conf-1 | SENP6 conf | SENP7 confirm | Casp3 SENP sel | SENP luc ctr | others
CCC(=NCCCn1ccnc1)c1c(O)n(-c2ccc(OC)cc2)c(=O)[nH]c1=O | - | - | - | - | - | - | . | . | . | . | .
OCC[n+]1c2ccccc2nc2ccc(N3CCOCC3)cc21 | - | 52.4 | - | - | - | - | - | 67.7 | - | - | -
O=c1[nH]c(=S)n(C2CCCCC2)c(O)c1/C=N/N1CCOCC1 | - | - | - | - | - | - | . | . | . | . | .
CCc1nc2ccccc2c(=O)n1-c1ccccc1OC | - | - | . | - | - | - | . | . | . | . | .
Cc1ccc(OC(=O)N(C)C[C@@H]2OCc3cnnn3CCCC(=O)N([C@@H](C)CO)C[C@@H]2C)cc1 | - | . | . | - | . | . | . | . | . | . | .
CCC(C)NC(=O)c1c(N)n(CCCOC)c2nc3ccccc3nc12 (configuration not stated) | - | 86.4 | - | - | 92.0 | 89.8 | - | 83.0 | 74.3 | - | -
CCC(C)NC(=O)c1c(N)n(CC2CCCO2)c2nc3ccccc3nc12 (configuration not stated) | - | 87.6 | - | - | 83.0 | 71.8 | - | - | - | - | -
O=c1[nH]c(=S)[nH]c(O)c1N=Nc1ccc(OC(F)F)cc1 | - | 93.7 | - | - | 92.4 | 92.8 | 91.2 | 92.4 | 88.1 | 95.7 | -
CCOC(=O)C1=C(N)OC2=C(C(=O)CCC2)[C@]12C(=O)N(CC(N)=O)c1ccccc12 | - | - | - | - | - | - | . | . | . | . | .
Cn1c(O)c(C=Nc2ccc(Br)cc2)c(=O)n(C)c1=O | - | 59.3 | - | - | 50.1 | - | - | - | - | - | -
COc1cc2c(cc1O)[C@@H]1Cc3ccc(OC)c(O)c3CN1CC2 | 80.0 | 73.6 | - | - | 64.3 | - | - | - | - | - | -
O=c1[nH]c(=S)[nH]c(O)c1N=Nc1ccc2c(c1)OCCO2 | 41.8 | 91.5 | - | - | 87.0 | 92.1 | - | - | 55.0 | 64.2 | - | SENP8 conf-2=-
CCN(CC)C(=O)c1ccc(NC(=O)CNC(C)c2cccc3ccccc23)cc1 (configuration not stated) | - | - | - | - | - | - | . | . | . | . | .
COc1ccc2c3c([nH]c2c1)C(C)NCC3 (configuration not stated) | - | - | - | - | - | - | . | . | . | . | .
O=[N+]([O-])c1cc(F)c(N2CCCCC2)cc1Br | 40.3 | - | - | - | - | - | . | . | . | . | . | SENP8 conf-2=-
Cc1c(C)c2ccc(OCC(=O)N3C[C@H]4C[C@@H](C3)c3cccc(=O)n3C4)c(C)c2oc1=O | - | - | - | - | - | - | . | . | . | . | .
CCCCSP1(=S)NCCCO1 (configuration not stated) | - | - | - | - | - | - | . | . | . | . | .
CCOC(=O)C1(CCc2ccccc2)CCN(Cc2ccc3c(c2)OCCO3)CC1 | - | 70.0 | - | - | - | - | - | - | - | - | -
COc1cc2c(cc1OC)CC[N+](C)=C2 | - | - | - | - | - | - | . | . | . | . | .
CC(c1ccccc1)n1cncc1C(=O)N1CCCC1=O (configuration not stated) | - | - | - | - | - | - | . | . | . | . | .
Cc1cc(C(=O)CS(=O)(=O)c2ccccc2)cc(C)c1OC(=O)N(C)C | - | 54.0 | - | - | - | - | - | - | 77.9 | 79.2 | -
CCCCn1c(N)c(C(=O)NCCN2CCOCC2)c2nc3ccccc3nc21 | - | - | - | - | - | - | . | . | . | . | .
O=c1[nH]c(=S)[nH]c(O)c1N=Nc1cc(S(=O)(=O)Nc2ccc(Cl)cc2)ccc1Cl | 41.2 | - | - | - | - | - | . | . | . | . | . | SENP8 conf-2=-
COCCNC(=O)c1c(N)n(Cc2ccco2)c2nc3ccccc3nc12 | - | - | - | - | - | - | . | . | . | . | .
CS(=O)(=O)NNP(=O)(NNS(C)(=O)=O)NC(=O)c1ccccc1 | - | - | - | - | - | - | . | . | . | . | .
SMILES | SENP8 block-1 | SENP6 block | AHR act | EBI2 antag | SENP8 block-2 | SENP7 block | SENP8 conf-1 | SENP6 conf | SENP7 confirm | Casp3 SENP sel | SENP luc ctr | others
O=C(NC1CC1)C1CSC(c2cccnc2)=N1 (configuration not stated) | - | - | - | - | - | - | . | . | . | . | .
Nc1ccccc1C(=O)OCCOc1ccccc1 | - | 89.6 | - | - | 85.5 | 94.9 | 91.9 | 92.2 | 99.1 | 80.6 | 90.1
O=[N+]([O-])c1ccc(NCc2ccccc2)c2nonc12 | . | - | - | . | - | - | . | . | . | . | .
Cn1cccc1/C=C1/C(=O)NC(=S)N(Cc2ccc(F)cc2)C1=O | - | - | - | - | - | - | . | . | . | . | .
C=CCc1cc(OC)c2c(c1)OCO2 | - | - | - | - | - | - | . | . | . | . | .
COCCCn1c(N)c(C(=O)NCc2ccco2)c2nc3ccccc3nc21 | . | 92.8 | - | . | 90.5 | 87.0 | - | - | - | - | -
CC(C)CCNC(=O)c1c(N)n(CC2CCCO2)c2nc3ccccc3nc12 (configuration not stated) | - | 81.5 | - | - | 79.1 | 73.7 | - | - | - | - | -
NS(=O)(=O)c1ccc(N=Nc2c(O)[nH]c(=S)[nH]c2=O)cc1 | - | - | - | - | - | - | . | . | . | . | .
Cc1cc(C(=O)N=Nc2c(O)n(C)c3ccccc23)c(C)o1 | - | 90.6 | - | - | 79.0 | 89.8 | 54.5 | 56.3 | - | - | -
O=C1NC(=O)C(Cc2ccccc2)(Cc2ccccc2)C(=O)N1 | - | . | . | - | . | . | . | . | . | . | .
COc1ccc(N=Nc2c(O)[nH]c(=S)[nH]c2=O)cc1 | - | 76.0 | - | - | 65.6 | 66.3 | - | 79.4 | 51.2 | 77.6 | -
COc1ccc(-c2cc(=Nc3cccc(C(=O)O)c3)c3cc(C)ccc3o2)cc1 | - | - | - | - | 63.7 | 82.3 | - | 52.9 | 68.4 | 51.3 | 65.2
O=C(Nc1ccc(Cl)cc1)N1CC2CC(C1)c1cccc(=O)n1C2 (configuration not stated) | - | - | - | - | - | - | . | . | . | . | .
COCCCn1c(N)c(C(=O)Nc2sc3c(c2C(=O)OC)CCCC3)c2nc3ccccc3nc21 | - | 91.4 | - | - | 88.8 | 71.2 | - | - | - | - | -
COCCCn1c(N)c(C(=O)OC(C)COC)c2nc3ccccc3nc21 (configuration not stated) | - | - | - | - | - | - | . | . | . | . | .
